The campaign covered roughly 39,000 compounds. About 3,300 (8.5%) were called active. The entries come from a sample that favours actives as a whole.

The assay relates to HepG2. The experiment in a line: cytotoxicity call (relative viability < 0.9). As to conditions: 10 µM.
On to `Cc1cc(SCc2ccc(F)cc2)c(C)cc1Cl`, for which the cytotoxicity call was “inactive”.

Consider `CC12CCC3c4ccc(O)cc4CCC3C1CCC2=O` (stereo not drawn), for which the cytotoxicity call is “inactive”.

For the molecule `Cc1ccc(S(=O)(=O)Nc2cccc3c2O[C@H](CN(C)Cc2ccc(Oc4ccccc4)cc2)[C@@H](C)CN([C@H](C)CO)C3=O)cc1`, the cytotoxicity call was “inactive”.

With `COc1ccc(C=CC(=O)c2ccc(O)cc2O)cc1`, the cytotoxicity call was “inactive”.

With `Cc1ccc(S(=O)(=O)Nc2ccc3c(c2)C(=O)N([C@@H](C)CO)C[C@H](C)[C@H](CN(C)CC2CCCCC2)OCCCC[C@@H](C)O3)cc1`, the cytotoxicity call is “inactive”.

For `O=C(Nc1ccc2c(c1)[C@@H]1C[C@@H](CC(=O)N3CCc4ccccc4C3)O[C@@H](CO)[C@@H]1O2)C1CCOCC1`, the cytotoxicity call is “inactive”.

On to `CC(C)NC(=O)Nc1cccc2c1O[C@@H](CN(C)Cc1ccc(Oc3ccccc3)cc1)[C@@H](C)CN([C@@H](C)CO)C2=O`, for which the cytotoxicity call was “inactive”.

Consider `CCOc1ccccc1C(N)=O`, for which the cytotoxicity call is “inactive”.

Turning to `COC(=O)c1c2oc(c1C(=O)OC)C(=O)N(C)Cc1cn(nn1)C[C@@H](Cc1ccccc1)NC(=O)N[C@H](COC(=O)NCCCCCC(=O)NO)CC2`, the cytotoxicity call was “inactive”.

On to `COc1ccccc1C#Cc1ccc2c(c1)O[C@H](CN(C)Cc1ccncc1)[C@H](C)CN([C@H](C)CO)S2(=O)=O`, for which the cytotoxicity call is “active”.

With `C[C@@H]1CCCCO[C@@H](CN(C)CC2CCCCC2)[C@H](C)CN([C@H](C)CO)C(=O)c2cc(NC(=O)Nc3ccc4c(c3)OCO4)ccc2O1`, the cytotoxicity call is “inactive”.

As to `COc1ccccc1CN1C(=O)c2ccccc2[C@@]2(Cc3ccccc3N(Cc3ccccc3)C2=O)[C@@H]1c1ccc(CO)cc1`, the cytotoxicity call was “inactive”.

As to `C[C@H](CO)N1C[C@H](C)[C@@H](CN(C)S(C)(=O)=O)OCCCC[C@H](C)Oc2ccc(NC(=O)c3ccncc3)cc2C1=O`, the cytotoxicity call was “inactive”.

In the case of `C[C@@H]1CN([C@H](C)CO)C(=O)c2cc(NC(=O)Cc3ccccc3)ccc2O[C@@H](C)CCCCO[C@H]1CN(C)Cc1ccc(Cl)c(Cl)c1`, the cytotoxicity call was “active”.

As for `C[C@@H]1CCCCO[C@@H](CN(C)Cc2ccc(C(F)(F)F)cc2)[C@@H](C)CN([C@@H](C)CO)C(=O)c2cc(NC(=O)Cc3ccccc3)ccc2O1`, the cytotoxicity call is “active”.

On to `CC(C)c1ccccc1Cc1cc(C(=O)Nc2ccc(S(=O)(=O)c3ccccc3C(C)(C)C)cc2)c(O)c(O)c1O`, for which the cytotoxicity call is “active”.

With `O=C(N[C@@H](c1ccc(-c2ccccc2)cc1)c1cnccn1)C1CCN(Cc2cccc(C(F)(F)F)c2)CC1`, the cytotoxicity call is “inactive”.

Take `O=C(C[C@@H]1C/C=C/C[C@H](Cc2ccccc2)C(=O)N[C@H](c2ccccc2)COC1=O)NCc1ccc(Cl)cc1`: the cytotoxicity call is “active”.

Turning to `COc1ccc(S(=O)(=O)N(C)C[C@H]2Oc3ccc(NS(=O)(=O)c4c(C)noc4C)cc3CC(=O)N([C@H](C)CO)C[C@@H]2C)cc1`, the cytotoxicity call is “inactive”.

For the molecule `COc1cccc(S(=O)(=O)Nc2ccc3c(c2)[C@H]2C[C@@H](CC(=O)NC4CCCCC4)O[C@@H](CO)[C@H]2O3)c1`, the cytotoxicity call was “inactive”.

On to `C[C@@H]1CN([C@H](C)CO)C(=O)Cc2cc(NC(=O)Nc3ccc(F)cc3)ccc2O[C@H]1CN(C)Cc1ccc(-c2ccccc2)cc1`, for which the cytotoxicity call was “active”.

With `CCOC(=O)Cn1cnc2ccccc2c1=O`, the cytotoxicity call was “inactive”.

For the molecule `C[C@H](CO)N1C[C@H](C)[C@H](CN(C)Cc2ccc(C(F)(F)F)cc2)Oc2ccc(NC(=O)Nc3ccc(C(F)(F)F)cc3)cc2CC1=O`, the cytotoxicity call is “active”.

As to `CCOC(=O)N[C@@H]1CC(=O)N(C2CC2)C1`, the cytotoxicity call was “inactive”.

For `CCCCC1C(=O)N(c2ccccc2)N(c2ccccc2)C1=O`, the cytotoxicity call was “inactive”.

On to `C[C@@H]1CN([C@H](C)CO)C(=O)c2cc(NC(=O)Cc3ccccc3)ccc2O[C@@H](C)CCCCO[C@H]1CN(C)C(=O)Nc1ccccc1`, for which the cytotoxicity call is “active”.

On to `C[C@@H]1CCCCO[C@H](CN(C)CC2CCCCC2)[C@H](C)CN([C@@H](C)CO)C(=O)c2cc(NC(=O)Nc3ccc(F)cc3)ccc2O1`, for which the cytotoxicity call was “active”.

On to `CCOC(=O)CC1(C)NNC(=S)NN1`, for which the cytotoxicity call is “inactive”.

Turning to `C[C@H]1CCCCO[C@@H](CN(C)C)[C@@H](C)CN([C@@H](C)CO)C(=O)c2cc(NC(=O)Nc3ccc(C(F)(F)F)cc3)ccc2O1`, the cytotoxicity call was “active”.

With `C[C@@H]1CCCCO[C@H](CN(C)C(=O)Nc2ccccc2)[C@@H](C)CN([C@H](C)CO)C(=O)c2cc(NS(=O)(=O)c3ccc(Cl)cc3)ccc2O1`, the cytotoxicity call was “inactive”.

As for `C[C@@H]1CN([C@H](C)CO)C(=O)c2cc(NC(=O)CCC(F)(F)F)ccc2O[C@@H](C)CCCCO[C@H]1CN(C)C(=O)Nc1ccc(C(F)(F)F)cc1`, the cytotoxicity call was “inactive”.

With `C[C@@H]1CCCCO[C@@H](CN(C)C(=O)Nc2cccc3ccccc23)[C@@H](C)CN([C@@H](C)CO)C(=O)c2cc(NC(=O)Cc3ccccc3)ccc2O1`, the cytotoxicity call was “inactive”.

As for `O=C(C[C@@H]1CC=CCCC(=O)OC[C@H](Cc2c[nH]c3ccccc23)NC1=O)N[C@H](CO)Cc1ccccc1`, the cytotoxicity call was “inactive”.

Turning to `C[C@@H]1CN([C@@H](C)CO)C(=O)Cc2cc(NC(=O)Nc3cccc4ccccc34)ccc2O[C@H]1CN(C)S(=O)(=O)c1cccs1`, the cytotoxicity call was “inactive”.

In the case of `COc1ccc(CN(C)C[C@@H]2OCCCC[C@@H](C)Oc3ccc(NC(=O)NC4CCCCC4)cc3C(=O)N([C@H](C)CO)C[C@H]2C)cc1`, the cytotoxicity call is “inactive”.

In the case of `CN(C)C1CCN(C(=O)c2cnc(-c3noc4cc(-c5ccccc5C(F)(F)F)ccc34)s2)CC1`, the cytotoxicity call is “active”.

For the molecule `C=CCN1C(=O)[C@@]2(O[C@@H](CCO)[C@H]([Si](C)(C)c3ccc(OC)cc3)[C@H]2C)c2cc(NC(=O)[C@H](C)O)ccc21`, the cytotoxicity call was “inactive”.

Consider `CN1CCN(C(=O)C[C@H]2C=C[C@@H](NC(=O)Cc3ccccn3)[C@@H](CO)O2)CC1`, for which the cytotoxicity call was “inactive”.

Turning to `C[C@H](CO)N1C[C@H](C)[C@H](CN(C)C(=O)NC2CCCCC2)Oc2ccc(NC(=O)Nc3ccc(C(F)(F)F)cc3)cc2CC1=O`, the cytotoxicity call is “inactive”.

With `CC(C)NC(=O)Nc1cccc2c1O[C@H](CN(C)C(=O)NC1CCCCC1)[C@@H](C)CN([C@@H](C)CO)C2=O`, the cytotoxicity call was “inactive”.

With `C[C@H](CO)N1C[C@H](C)[C@@H](CN(C)Cc2ccc3c(c2)OCO3)OCCCC[C@H](C)Oc2ccc(NC(=O)NC3CCCCC3)cc2C1=O`, the cytotoxicity call was “inactive”.

Consider `CC(C)(C)N1C[C@H](C(=O)O)CC1=O`, for which the cytotoxicity call was “inactive”.

As to `C[C@@H]1CN([C@@H](C)CO)C(=O)c2cc(NC(=O)Nc3ccc4c(c3)OCO4)ccc2O[C@@H]1CN(C)S(C)(=O)=O`, the cytotoxicity call was “inactive”.

Regarding `CC(C)CC#Cc1ccc2c(c1)O[C@H](CN(C)C(=O)C1CCOCC1)[C@H](C)CN([C@H](C)CO)S2(=O)=O`, the cytotoxicity call was “inactive”.

`COc1ccc(S(=O)(=O)Nc2ccc3c(c2)C(=O)N([C@@H](C)CO)C[C@H](C)[C@@H](CN(C)Cc2ccc(C(F)(F)F)cc2)OCCCC[C@@H](C)O3)cc1`: the cytotoxicity call is “active”.

For the molecule `COc1cc(S(C)(=O)=O)ccc1Nc1nc2ccc(-c3ccc(NC(=O)[C@H](C)c4ccc(F)cc4)cc3)cn2n1`, the cytotoxicity call is “inactive”.

For `C[C@H](CO)N1C[C@H](C)[C@@H](CN(C)C(=O)Nc2cccc3ccccc23)Oc2c(NS(=O)(=O)c3ccc(F)cc3)cccc2C1=O`, the cytotoxicity call was “inactive”.

With `O=C(C1=C[C@@H](c2csc3ccccc23)C[C@@H](OCc2ccc(CO)cc2)O1)N1CCN(Cc2ccc3c(c2)OCO3)CC1`, the cytotoxicity call was “active”.

Turning to `C[C@H]1CN([C@@H](C)CO)C(=O)c2cccc(NC(=O)c3ccc(-c4nccs4)cc3)c2O[C@@H]1CN(C)CC1CCCCC1`, the cytotoxicity call is “inactive”.

Take `C[C@H]1CN([C@@H](C)CO)C(=O)c2cccc(NC(=O)c3ccc(-c4nccs4)cc3)c2O[C@@H]1CN(C)Cc1ccc(C(F)(F)F)cc1`: the cytotoxicity call was “active”.

Turning to `Clc1ccc(-c2cnc3ccc(-c4ccccc4)cn23)cc1`, the cytotoxicity call is “inactive”.

For the molecule `CC(O)C(N)C(=O)O` (stereo not drawn), the cytotoxicity call was “inactive”.

Turning to `C[C@@H]1CN([C@H](C)CO)C(=O)c2cc(C3=CCCCC3)cnc2O[C@@H]1CN(C)C(=O)CN1CCOCC1`, the cytotoxicity call is “inactive”.

On to `C[C@H]1CN([C@@H](C)CO)C(=O)CCCn2cc(nn2)CO[C@H]1CN(C)C(=O)Nc1ccccc1C(F)(F)F`, for which the cytotoxicity call was “inactive”.

On to `C[C@@H]1CCCCO[C@@H](CN(C)Cc2ccc3c(c2)OCO3)[C@@H](C)CN([C@H](C)CO)C(=O)c2cc(NS(=O)(=O)c3ccc(Cl)cc3)ccc2O1`, for which the cytotoxicity call is “active”.

For the molecule `O=C(OC[C@H]1O[C@@H](OC(=O)c2cc(O)c(O)c(O)c2)[C@H](O)[C@@H](O)[C@@H]1O)c1cc(O)c(O)c(O)c1`, the cytotoxicity call was “inactive”.

In the case of `C[C@@H]1CCCCO[C@@H](CN(C)Cc2ccc(C(F)(F)F)cc2)[C@@H](C)CN([C@H](C)CO)C(=O)c2cc(NC(=O)Nc3ccc(C(F)(F)F)cc3)ccc2O1`, the cytotoxicity call is “inactive”.

As to `C[C@@H]1CCCCO[C@H](CN(C)C(=O)Nc2ccc(C(F)(F)F)cc2)[C@@H](C)CN([C@H](C)CO)C(=O)c2cc(NS(=O)(=O)c3cn(C)cn3)ccc2O1`, the cytotoxicity call was “inactive”.

For the molecule `O=C(C[C@@H]1C[C@H]2c3cc(NS(=O)(=O)c4ccc(F)cc4)ccc3O[C@H]2[C@@H](CO)O1)N1CCOCC1`, the cytotoxicity call is “inactive”.

For `COc1ccc(S(=O)(=O)Nc2ccc3c(c2)C(=O)N([C@H](C)CO)C[C@H](C)[C@@H](CN(C)Cc2ccc4c(c2)OCO4)OCCCC[C@@H](C)O3)cc1`, the cytotoxicity call was “inactive”.

Consider `C[C@@H]1CCCCO[C@H](CN(C)C(=O)NC2CCCCC2)[C@@H](C)CN([C@H](C)CO)C(=O)c2cc(NC(=O)Cc3ccccc3)ccc2O1`, for which the cytotoxicity call is “inactive”.

Take `CCNC(=O)C[C@H]1C=C[C@@H](NC(=O)C2CCOCC2)[C@H](CO)O1`: the cytotoxicity call was “inactive”.

Turning to `Cc1cccc(S(=O)(=O)N2C[C@H](O)COC[C@@H]3O[C@@H](CC(=O)NCc4ccncn4)CC[C@H]32)c1`, the cytotoxicity call is “inactive”.

As to `C[C@@H]1CN([C@H](C)CO)C(=O)c2cc(NC(=O)Cc3cn(C)c4ccccc34)ccc2O[C@H]1CN(C)Cc1ccc(C(F)(F)F)cc1`, the cytotoxicity call is “inactive”.

For the molecule `COc1ccc(NC(=O)Nc2ccc3c(c2)C(=O)N([C@@H](C)CO)C[C@H](C)[C@@H](CN(C)S(=O)(=O)c2cccs2)OCCCC[C@@H](C)O3)cc1`, the cytotoxicity call is “active”.

Take `C[C@@H]1CN([C@@H](C)CO)C(=O)c2cc(NS(=O)(=O)c3ccc(Cl)cc3)ccc2O[C@@H](C)CCCCO[C@@H]1CN(C)S(=O)(=O)c1ccc(Cl)cc1`: the cytotoxicity call is “active”.

Consider `C[C@H]1CN([C@@H](C)CO)S(=O)(=O)c2ccc(C#CCN(C)C)cc2O[C@H]1CN(C)C(=O)CN(C)C`, for which the cytotoxicity call is “inactive”.

As for `COc1ccc([Si](C)(C)[C@H]2[C@H](CC(=O)N(CCO)Cc3ccccc3)O[C@@]3(C(=O)N(Cc4ccc(N5CCC5=O)cc4)c4ccccc43)[C@@H]2C)cc1`, the cytotoxicity call was “inactive”.

Source of the values: the antibiotic and cytotoxicity screens of Wong et al. (2023).
